From PubChem BioAssay
Pol eta inh = DNA polymerase eta (human) inhibition; Q9Y253; recombinant Pol eta, fluorescent DNA replication assay; Potency, µM (top dose mostly 114 µM), for inactives: top-dose activity change, negative = inhibition, most hits filed as inhibitors; 390,000 compounds, 1.2% hits; also: % is scaled to controls: 0 for no effect and ±100 for the full control effect
Target sequence (Q9Y253 whole entry, looked up): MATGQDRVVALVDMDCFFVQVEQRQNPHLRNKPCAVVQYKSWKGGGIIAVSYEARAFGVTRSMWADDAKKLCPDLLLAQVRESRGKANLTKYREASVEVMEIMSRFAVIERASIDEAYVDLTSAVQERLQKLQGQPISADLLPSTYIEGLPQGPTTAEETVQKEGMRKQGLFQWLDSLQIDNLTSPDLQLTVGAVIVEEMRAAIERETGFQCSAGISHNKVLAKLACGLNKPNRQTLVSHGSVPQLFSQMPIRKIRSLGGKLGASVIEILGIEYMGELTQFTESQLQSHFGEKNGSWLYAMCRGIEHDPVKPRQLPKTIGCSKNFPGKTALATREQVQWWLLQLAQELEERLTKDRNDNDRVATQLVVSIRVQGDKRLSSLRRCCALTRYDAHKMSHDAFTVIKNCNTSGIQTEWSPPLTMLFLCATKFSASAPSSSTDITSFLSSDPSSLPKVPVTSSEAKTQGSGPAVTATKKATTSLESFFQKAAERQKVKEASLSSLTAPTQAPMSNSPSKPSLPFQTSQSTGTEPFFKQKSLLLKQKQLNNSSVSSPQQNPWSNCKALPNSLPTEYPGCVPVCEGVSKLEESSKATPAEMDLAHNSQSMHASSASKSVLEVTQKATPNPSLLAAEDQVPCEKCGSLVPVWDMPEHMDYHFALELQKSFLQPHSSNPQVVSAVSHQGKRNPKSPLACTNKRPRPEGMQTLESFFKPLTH
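Pol eta (10 nM) was preincubated with compounds for 15 min at room temperature, after which fluorescent replication substrate (50 nM final) was added to start the reaction. Fluorescence was read kinetically at 0 and 10 min.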
FEN1 inh = blocks human flap endonuclease 1; P39748; Recombinant FEN1 flap cleavage, fluorescence, 15 min; Potency, µM (doses to about 114 µM), for the others: at the highest dose activity change, negative = inhibition, actives largely listed as inhibitors; 390,000 compounds, 0.35% hits; also: % is scaled to controls: 0 for no effect and ±100 for the full control effect; nearly all actives have a fitted effect of over 65% in size
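Concentration–response screening of FEN1 (10 nM): 15 min compound preincubation at room temperature, reaction started with 50 nM substrate and read at 0 and 15 min. Corrected, normalized data were fitted by a four-parameter Hill equation.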
Pol beta inh = DNA polymerase beta (human) inhibition. P06746. Pol beta primer extension/strand displacement, fluorescence kinetic. Potency, µM (doses to about 114 µM), for the others: top-dose activity change, negative = inhibition, usual class: inhibitors. 340,000 compounds, 1.3% hits. AID 485314; also: % is scaled to controls: 0 for no effect and ±100 for the full control effect
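Reaction started by 50 nM substrate onto compound-treated Pol beta (10 nM, 15 min preincubation, room temperature); plates read at 0 min and 10 min. Normalized concentration-effect data fitted by four-parameter Hill equation.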
POLK inh = DNA polymerase kappa (human) inhibition. Potency, µM (doses to about 107 µM), without a hit: at the highest dose activity, negative = inhibition, usual class: inhibitors. AID 588579. purified Pol kappa, fluorescent DNA synthesis assay, 10 min. 400,000 compounds, 0.53% hits. Q9UBT6; also: % is scaled to controls: 0 for no effect and ±100 for the full control effect
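Readout: fluorescence, taken kinetically at 0 and 10 min. Conditions: 10 nM Pol kappa, 15 min RT compound preincubation, 50 nM substrate final. Controls: enzyme-free buffer wells.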
POLI inh = DNA polymerase iota (human) inhibition; AID 588590; Potency, µM (series often up to 115 µM), without a hit: top-dose activity, negative = inhibition, actives largely listed as inhibitors; Q9UNA4; Pol iota fluorescent replication assay, 10 min; 390,000 compounds, 1% hits
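Fluorescent replication assay read twice, at 0 min and 10 min after adding 50 nM (final) substrate. Enzyme (10 nM) and compounds were first incubated 15 min at room temperature; enzyme-free buffer wells were negative controls.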
TDP1 inh = blocks human tyrosyl-DNA phosphodiesterase 1; Q9NUW8; recombinant TDP1, AlphaScreen DNA substrate cleavage; Potency, µM (highest dose often 130 µM), inactives show at the highest dose activity change, negative = inhibition, hits mostly inhibitors; 350,000 compounds, 0.28% hits; AID 485290; also: % is scaled to controls: 0 for no effect and ±100 for the full control effect; nearly all actives have a fitted effect of over 40% in size
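Tdp1 1 nM final; 15 min RT w/ cpd; substrate 15 nM, 5 min; beads 10 ug/ml, 10 min; AlphaScreen read. Neg ctrl: no enzyme.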
* marks the source's active call; other numbers are inactive results; ? = inconclusive; / = not tested or not shown; [ ] = dose if it differs, or a comment. Shown are actives, neighbours in structure and some others; about 2.4% of the full set was active somewhere. Calls follow the shape of the dose curve; as a rule, active = well fitted curve in the direction sought with a large enough effect; inconclusive = small, poorly fitted or top-dose-only effect, or another doubt; inactive = no such curve, though single readings can be large; an effect the other way counts as inactive or inconclusive. Potency is read from the fitted curve at half-maximal effect.

SMILES	Pol eta inh	FEN1 inh	Pol beta inh	POLK inh	POLI inh	TDP1 inh
Cn1c(=O)c2c(nc(SCC(=O)Nc3ccccc3F)n2Cc2ccc(Cl)cc2)n(C)c1=O	-14%	-7%	-1%	-4%	19%	7%
CCc1ccc(NC(=O)CSc2ccc(-c3cccs3)nn2)cc1	-15%	-3%	13%	-3%	-11%	-5%
COC(=O)c1ccc(NC(=O)c2c(NCc3cccc(F)c3)sc3c2CCCC3)cc1	-1%	-7%	-13%	-2%[60.1 µM]	-17%	8%
O=C(CCc1nc2sc3c(c2c(=O)[nH]1)CCCC3)Nc1ccccc1Cl	?	-2%	/	?	45µM*	/
CCN(CC)CCn1c2c(c(SCC(=O)Nc3ccc4c(c3)OCCO4)nc1=O)CCCC2	-10%	-4%	/	-6%	-5%	1%
COc1ccc2[nH]c(=O)c(CN(Cc3ccco3)C(c3nnnn3Cc3ccccc3)C(C)C)cc2c1 (stereo not given)	1%	-8%	4%	-12%	?	3%
CN(C)CCN1C(=O)c2cccc3cc([N+](=O)[O-])cc(c23)C1=O	?	20µM*	/	?	79µM*	/
COc1ccc(NS(=O)(=O)c2cccc(C(=O)N/N=C(/C)c3ccc(-n4ccnc4)cc3)c2)cc1	-14%	-14%	/	-13%	40µM*	/
COc1cccc2c1Oc1ncccc1N(c1ccc(C(=O)NCc3cccc(C)c3)s1)C2	-13%	-15%	27%	?	89µM*	-3%
NCCCC[C@@H]1NC(=O)c2cc([N+](=O)[O-])cc(F)c2NCCCC[C@@H](C(N)=O)NC(=O)CNC1=O	-26%	?	-1%	7%	21%	7%
CCc1ccc(Nc2n[n+](-c3ccccc3)c(-c3ccc(SC)cc3)s2)cc1	-9%	-3%	2%	8%	15%	/
COc1cccc2cc(C(=O)NCc3ccco3)c(=O)oc12	0%	1%	-4%	0%	10%	-2%
c1ccc(CNc2ncnc3ccc(-c4ccc5c(c4)OCO5)cc23)cc1	/	/	/	-6%[60.1 µM]	/	/
O=C(NCc1ccccn1)c1ccc(Cn2c(=S)[nH]c3ccccc3c2=O)cc1	-17%	8%	?	-11%	50µM*	-5%
O=P(O)(O)OC[C@H]1O[C@](O)(COP(=O)(O)O)[C@@H](O)[C@@H]1O	/	/	/	8%[19.4 µM]	/	1%
O=C(CSc1nc2sc3c(c2c(=O)n1-c1ccccc1)CCCC3)N/N=C/c1ccccc1C(=O)O	50µM*	50µM*	?	-2%	?	22µM*
Cc1[nH]c(=O)nc(SCc2cccc(Cl)c2)c1C#N	-8%	-23%	71µM*	-20%	24%	4%
O=C(N/N=C/c1ccc([N+](=O)[O-])o1)c1ccccc1NS(=O)(=O)c1cccs1	56µM*	?	?	-25%	40µM*	2%
COc1cc2ccccc2cc1C(=O)Nc1ccc(O)cc1	-3%	6%	22µM*	-6%	66%	-4%
CCN1/C(=C/c2cc[n+](C)cc2)C=Cc2cc(C)ccc21	?	?	22µM*	-20%	?	9%
O=C(O)/C(=C\c1cccc(F)c1)c1ccc(S(=O)(=O)N2CCCCC2)s1	?	1%	22µM*	-20%	?	-1%
CCOc1ccc(NC(=O)NNC(=O)c2cc3ccccc3cc2O)cc1	8%	-12%	?	-44%	79µM*	0%
CC(C)c1ccc(/C=C2\SC(=S)N(CCC(=O)NCCCn3ccnc3)C2=O)cc1	-17%	-3%	40µM*	?	-28%	-12%
O=c1cc(-c2cccnc2)oc2c1ccc1ccccc12	-4%	40µM*	-11%	-2%	11%	/
CCS(=O)(=O)Nc1cccc(-c2cn3c(n2)SCC3)c1	-18%	16%	17%	-3%	22%	3%
CCOC(=O)c1ccc(N2CSC3=C(C#N)C(c4ccc(OC)cc4OC)CC(=O)N3C2)cc1 (stereo not given)	-9%	?	0%	-20%	-2%	8%
CC1=CCC2C(=O)N(c3nc4ccccc4n3C)C(=O)C2C1 (stereo not given)	?	2%	25µM*	-24%	?	40µM*
